In PubChem BioAssay (NCATS):
“And” between values parts separate entries of the source, which are not always exact repeats. Equal values may be shown once. Records with an inconclusive call do not appear. The source made the active and inactive calls. Unless noted, the call rests on the fitted dose curve; in most records, active means well fitted curve in either direction with a large enough effect (not every such curve was filed as active); inconclusive means small, poorly fitted or top-dose-only effect, or another doubt; inactive means flat fitted curve, though single readings scatter.

Key:
[1] = Stat Signaling Pathway (AID 446);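 further: ME-180 cervical cancer cells given 40 pM IL-6 alongside compound; SIE-controlled beta-lactamase reporter measured as 460/530 nm FRET emission ratio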
Outline: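 Normalization used AC90 stimulation (300 pM IL-6) and AC90 inhibition (125 nM pan-JAK inhibitor at 40 pM IL-6). The underlying signal is SIE-driven beta-lactamase in ME-180 cells after 5 h IL-6 exposure with compound.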

[2] = target: Glucocorticoid receptor (Homo sapiens) (UniProt P04150); assay: GR-GFP Redistribution (AID 450;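 active means compounds whose dose series gives a full or clear partial fitted curve of increased nuclear translocation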; further: potency means the concentration at half of the fitted maximal effect); settings: U2OS GR-GFP nuclear translocation, laser cytometry, 2 h
[3] = target: Glucocorticoid receptor (Homo sapiens) (UniProt P04150); assay: GR-EFC Redistribution (AID 451; calls by dose curve; further: potency means the concentration at half of the fitted maximal effect); settings: CHO-K1 GR-EFC translocation, beta-gal luminescence, 2 h
Outline: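 CHO-K1 cells expressing nuclear EA and GR-ED fragments of b-gal; compounds titrated up to 46 uM final, 2 h at 37 C. GR nuclear translocation read as complemented b-gal luminescence after 1 h RT detection.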

[4] = target: Mitogen-activated protein kinase 10 (Mus musculus) (UniProt Q61831); assay: JNK3 AlphaScreen Assay (AID 530);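 further: kinase came from lysate of stimulated human HepG2 cells; signal reports phosphorylation of biotinylated GST-cJun 1-79 at Ser73 with 10 µM ATP; series mostly up to about 57 µM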
Outline: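 Activity was read by AlphaScreen after JNK3-containing HepG2 lysate (cytokine pre-activated) phosphorylated biotinylated GST-cJun with 10 uM ATP at room temperature. Phospho-Ser73 cJun antibody with Protein-A acceptor beads provided detection.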

Measured: Potency

Glucocorticoid receptor (Homo sapiens), sequence (P04150 whole entry, looked up, the tested form may be a part): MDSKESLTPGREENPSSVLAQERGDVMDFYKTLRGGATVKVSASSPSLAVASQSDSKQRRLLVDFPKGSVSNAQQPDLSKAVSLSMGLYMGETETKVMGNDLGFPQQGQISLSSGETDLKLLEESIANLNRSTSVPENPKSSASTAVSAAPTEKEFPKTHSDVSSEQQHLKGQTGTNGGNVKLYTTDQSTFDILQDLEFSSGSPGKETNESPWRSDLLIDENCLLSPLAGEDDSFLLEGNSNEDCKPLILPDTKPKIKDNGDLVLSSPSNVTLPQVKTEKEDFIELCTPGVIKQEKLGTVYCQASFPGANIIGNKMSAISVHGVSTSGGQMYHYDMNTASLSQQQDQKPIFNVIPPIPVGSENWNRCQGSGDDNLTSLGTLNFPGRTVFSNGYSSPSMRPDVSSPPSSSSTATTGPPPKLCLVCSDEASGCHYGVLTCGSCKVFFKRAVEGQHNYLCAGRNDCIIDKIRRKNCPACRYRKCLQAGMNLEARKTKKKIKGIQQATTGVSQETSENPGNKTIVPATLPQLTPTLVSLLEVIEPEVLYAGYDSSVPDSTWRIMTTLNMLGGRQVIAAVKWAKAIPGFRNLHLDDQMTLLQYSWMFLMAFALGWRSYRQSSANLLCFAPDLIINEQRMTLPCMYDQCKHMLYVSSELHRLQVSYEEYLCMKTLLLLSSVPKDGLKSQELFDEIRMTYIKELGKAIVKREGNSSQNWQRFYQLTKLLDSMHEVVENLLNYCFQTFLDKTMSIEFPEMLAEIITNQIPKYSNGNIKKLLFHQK

CCC(=O)c1ccc2c(c1)N(CCCN(C)C)c1ccccc1S2
inactive: [1] | [2] > 46 µM | [3] > 46 µM | [4]

Cc1nc2sccn2c(=O)c1CCN1CCC(=C(c2ccc(F)cc2)c2ccc(F)cc2)CC1
inactive: [1] | [2] > 46 µM and > 20.6 µM | [3] > 46 µM | [4]

CCCCNc1c(C(=O)OCC)c(C)nc2c1cnn2CC
inactive: [1] | [2] > 46 µM and > 20.6 µM | [3] > 46 µM and > 20.6 µM | [4]

C#CCN(C)CCCOc1ccc(Cl)cc1Cl
inactive: [1] | [2] > 46 µM and > 20.6 µM | [3] > 46 µM and > 20.6 µM | [4]

O=C(CCCN1CCC(O)(c2cccc(C(F)(F)F)c2)CC1)c1ccc(F)cc1
inactive: [1] | [2] > 46 µM | [3] > 46 µM | [4]

CCCCNc1ccc(C(=O)OCCN(C)C)cc1
inactive: [1] | [2] > 46 µM and > 20.6 µM | [3] > 46 µM and > 20.6 µM | [4]

CN(C(=O)CCCOc1ccc2[nH]c(=O)ccc2c1)C1CCCCC1
inactive: [1] | [2] > 46 µM | [3] > 46 µM | [4]

O=C(O)CP(=O)(O)O
inactive: [1] | [2] > 46 µM | [3] > 46 µM and > 9.22 µM | [4]

CN(C)CCCN1c2ccccc2Sc2ccc(C(F)(F)F)cc21
inactive: [1] | [2] > 46 µM and > 20.6 µM | [3] > 46 µM and > 20.6 µM | [4]

c1cc(CN2CCCCC2)cc(OCCCNc2nc3ccccc3s2)c1
inactive: [1] | [2] > 46 µM | [3] > 46 µM | [4]

CC(C)(Oc1ccc(CCNC(=O)c2ccc(Cl)cc2)cc1)C(=O)O
inactive: [1] | [2] > 20.6 µM | [3] > 20.6 µM | [4]

CCNC(=O)N1CCN(CCCC(c2ccc(F)cc2)c2ccc(F)cc2)CC1
inactive: [1] | [2] > 46 µM | [3] > 46 µM | [4]

Cc1nc2c([nH]1)c(=O)n(C)c(=O)n2Cc1ccco1
inactive: [1] | [2] > 46 µM | [3] > 46 µM | [4]

CCN(CC)CCOCCOC(=O)C1(c2ccccc2)CCCC1
inactive: [1] | [2] > 46 µM and > 20.6 µM | [3] > 46 µM and > 20.6 µM | [4]

CN(C)CCOC(=O)COc1ccc(Cl)cc1
inactive: [1] | [2] > 46 µM and > 20.6 µM | [3] > 46 µM and > 20.6 µM | [4]

CN(C)C(=O)Oc1cccc([N+](C)(C)C)c1
inactive: [1] | [2] > 46 µM and > 20.6 µM | [3] > 46 µM and > 20.6 µM | [4]

Cc1ccc(S(=O)(=O)NC(=O)NN2CCCCCC2)cc1
inactive: [1] | [2] > 46 µM and > 20.6 µM | [3] > 46 µM and > 20.6 µM | [4]

CCn1nc(C(=O)O)c(=O)c2cc3c(cc21)OCO3
inactive: [1] | [2] > 46 µM and > 20.6 µM | [3] > 46 µM and > 20.6 µM | [4]

Cc1ccc(Cl)c(Nc2ccccc2C(=O)O)c1Cl
inactive: [1] | [2] > 46 µM and > 20.6 µM | [3] > 46 µM and > 20.6 µM | [4]

CCO/C([O-])=N/c1c[n+](N2CCOCC2)no1
inactive: [1] | [2] > 46 µM and > 20.6 µM | [3] > 46 µM and > 20.6 µM | [4]

O=C(O)CN(CCN(CC(=O)O)CC(=O)O)CCN(CC(=O)O)CC(=O)O
inactive: [1] | [2] > 46 µM and > 20.6 µM | [3] > 46 µM and > 20.6 µM | [4]
